{"source": "PubChem BioAssay (NCI)", "note": "“And” between values parts separate entries of the source, which are not always exact repeats. Equal entries are not always repeated. This is part of a sample that, as a whole, favours compounds with a hit. Of some 79,000 tested, about 15% had one in any assay. Values without a mark were called inactive. The source made the active and inactive calls. Cut-off read from the data, not from the text of the source: active = growth inhibition above about 70%; inactive = the rest."}
{"experiment": "NCI Yeast Anticancer Drug Screen. Data for the cln2 rad14 strain (AID 165);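 note: 0% = growth equal to vehicle treated cultures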", "conditions": "S. cerevisiae cln2 rad14 strain, at 5.0 µM (retest, dose inferred, filed as 0.5), hits give high values", "procedure": "(§1) Growth inhibition of yeast strains with defined genetic alterations is measured as a screen for potential anti-cancer activity. Selected strains with alterations in DNA damage repair or cell cycle control were exposed to compounds and growth inhibition was measured relative to vehicle treated controls. The strain used in this assay is cln2 rad14"}
{"smiles": "C=CCc1cc(Cl)ccc1OC(=O)N(C)C", "growth inhibition": "6%"}
{"smiles": "COc1cc(/C=C(\\C)[N+](=O)[O-])cc(Br)c1O", "growth inhibition": "3%"}
{"smiles": "C/C(=C\\c1ccccc1)[N+](=O)[O-]", "growth inhibition": "11%"}
{"smiles": "CC[CH2][Pb]([CH2]CC)([CH2]CC)[NH]S(=O)(=O)c1ccc(C)cc1", "growth inhibition": "98% (active)"}
{"smiles": "[N-]=[N+]=NS(=O)(=O)c1ccccc1S(=O)(=O)N=[N+]=[N-]", "growth inhibition": "67%"}
{"smiles": "COC(=O)C1ON(c2ccccc2)C2c3ccccc3-c3ccccc3C12", "note": "(stereo not given)", "growth inhibition": "14%"}
{"smiles": "COc1c[c]([Hg][O]C(C)=O)c(OC)c(NC(=O)CC(C)=O)[c]1[Hg][O]C(C)=O", "growth inhibition": "43%"}
{"smiles": "CC[CH](C)[Sn](=[O])[c]1ccccc1", "note": "(stereo not given)", "growth inhibition": "15%"}
{"smiles": "CN1CCOC12CCC1(C)C(CCC3C4CCC(O)C4(C)CCC31)C2", "note": "(stereo not given)", "growth inhibition": "1%"}
{"experiment": "NCI Yeast Anticancer Drug Screen. Data for the cln2 rad14 strain (AID 165);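 note: 0% = growth equal to vehicle treated cultures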", "conditions": "S. cerevisiae cln2 rad14 strain, at 50.0 µM (retest, dose inferred, filed as 5.0), hits give high values", "procedure": "as §1"}
{"smiles": "C=CCc1cc(Cl)ccc1OC(=O)N(C)C", "growth inhibition": "-1%"}
{"smiles": "COc1cc(/C=C(\\C)[N+](=O)[O-])cc(Br)c1O", "growth inhibition": "43%"}
{"smiles": "C/C(=C\\c1ccccc1)[N+](=O)[O-]", "growth inhibition": "97% (active)"}
{"smiles": "CC[CH2][Pb]([CH2]CC)([CH2]CC)[NH]S(=O)(=O)c1ccc(C)cc1", "growth inhibition": "99% (active)"}
{"smiles": "[N-]=[N+]=NS(=O)(=O)c1ccccc1S(=O)(=O)N=[N+]=[N-]", "growth inhibition": "99% (active)"}
{"smiles": "COC(=O)C1ON(c2ccccc2)C2c3ccccc3-c3ccccc3C12", "note": "(stereo not given)", "growth inhibition": "67%"}
{"smiles": "COc1c[c]([Hg][O]C(C)=O)c(OC)c(NC(=O)CC(C)=O)[c]1[Hg][O]C(C)=O", "growth inhibition": "96% (active)"}
{"smiles": "CC[CH](C)[Sn](=[O])[c]1ccccc1", "note": "(stereo not given)", "growth inhibition": "90% (active)"}
{"smiles": "CN1CCOC12CCC1(C)C(CCC3C4CCC(O)C4(C)CCC31)C2", "note": "(stereo not given)", "growth inhibition": "8%"}
{"experiment": "NCI Yeast Anticancer Drug Screen. Data for the cln2 rad14 strain (AID 165);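 note: 0% = growth equal to vehicle treated cultures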", "conditions": "S. cerevisiae cln2 rad14 strain, at 50.0 µM, hits give high values", "procedure": "as §1"}
{"smiles": "CC[P+](C#Cc1ccccc1)(c1ccccc1)c1ccccc1", "growth inhibition": "87.2% (active)"}
{"smiles": "C=CCc1cc(Cl)ccc1OC(=O)N(C)C", "growth inhibition": "-19.3%"}
{"smiles": "O=C1C2CCN(CC2)C1Cc1ccccc1", "note": "(stereo not given)", "growth inhibition": "-4.3% and -0.15%"}
{"smiles": "COc1cc(/C=C(\\C)[N+](=O)[O-])cc(Br)c1O", "growth inhibition": "53.5%"}
{"smiles": "CCC(C)Sc1ccccc1OC(=O)NC", "note": "(stereo not given)", "growth inhibition": "-16.6%"}
{"smiles": "CCCCCCCCCCCCBr", "growth inhibition": "-12.7%"}
{"smiles": "C/C(=C\\c1ccccc1)[N+](=O)[O-]", "growth inhibition": "46.9%"}
{"smiles": "CN(C)CCSC(c1ccccc1)c1ccc(Br)cc1", "note": "(stereo not given)", "growth inhibition": "58.6%"}
{"smiles": "CC[CH2][Pb]([CH2]CC)([CH2]CC)[NH]S(=O)(=O)c1ccc(C)cc1", "growth inhibition": "97.9% (active)"}
{"smiles": "CC(C)=NNC1=NC(CC(C)C)P(=O)(NCCCCNP2(=O)SC(NN=C(C)C)=NC2CC(C)C)S1", "note": "(stereo not given)", "growth inhibition": "-18.2%"}
{"smiles": "CCCCN1COC2CCCCC21", "note": "(stereo not given)", "growth inhibition": "-12.6%"}
{"smiles": "CC1=NN(c2ccccc2)C(=O)C1N=Nc1ccc([As](=O)(O)O)c(O)c1", "note": "(stereo not given)", "growth inhibition": "-19.9%"}
{"smiles": "[N-]=[N+]=NS(=O)(=O)c1ccccc1S(=O)(=O)N=[N+]=[N-]", "growth inhibition": "74.8% (active)"}
{"smiles": "COC(=O)C1ON(c2ccccc2)C2c3ccccc3-c3ccccc3C12", "note": "(stereo not given)", "growth inhibition": "50%"}
{"smiles": "COc1c[c]([Hg][O]C(C)=O)c(OC)c(NC(=O)CC(C)=O)[c]1[Hg][O]C(C)=O", "growth inhibition": "90% (active)"}
{"smiles": "CC[CH](C)[Sn](=[O])[c]1ccccc1", "note": "(stereo not given)", "growth inhibition": "28.1%"}
{"smiles": "CCC(Br)C(N)=O", "note": "(stereo not given)", "growth inhibition": "-59.5%"}
{"smiles": "CN(C)c1ccc(N=Nc2cccc(C(=O)[O-])c2)cc1.CN(C)c1ccc(N=Nc2cccc(C(=O)[O-])c2)cc1.NC1CCCCC1N.[Pt+4]", "growth inhibition": "1.2%"}
{"smiles": "CCOP(=O)(OCC)/C(C#N)=C/c1ccccc1OC", "growth inhibition": "-4.65%"}
{"smiles": "CN1CCOC12CCC1(C)C(CCC3C4CCC(O)C4(C)CCC31)C2", "note": "(stereo not given)", "growth inhibition": "-6.75%"}
{"smiles": "CCOC(OCC)c1ccc(N(C)C)cc1.[C-]#[O+].[C-]#[O+].[C-]#[O+].[Cr]", "growth inhibition": "-4.5%"}
{"smiles": "O=S(O)(O)=S.[Co+3].[NH-]CC[NH-].[NH-]CC[NH-].[NH2-].[NH2-]", "growth inhibition": "-19.4%"}
